Measurements published in the GenesisPotency data set.
Hit rate of the full screen: of about 1,300 compounds, about 55 (4%) were called active.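 Rule for the calls: active = fitted EC50 between 10 nM and 100 µM, Hill slope size 0.5 to 2, real signal loss, low interference; inactive = the rest.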 Not all results are given here. Measured potencies and affinities stand elsewhere.

These compounds were tested against Ras-related C3 botulinum toxin substrate 1, Mus musculus (UniProt P63001) (assay: inhibitors of activated mutant Rac1 GTP binding, dose response, biochemical, multiplex, GST-Rac1 beads, Bodipy-FL-GTP, flow cytometry (AID 1339)).

Structure (SMILES) | outcome
COC(=O)c1cccc(NC(=O)c2nn(C)c(=O)c3ccccc23)c1 | inactive
Cc1ccc(C)c(N(CC(N)=O)S(C)(=O)=O)c1 | inactive
Cc1nc2ccc(NC(=O)COc3ccccc3)cc2s1 | inactive
CCOC(=O)Cn1c(=O)c2c(nc(N3CCCCC3)n2C)n(C)c1=O | inactive
O=C(O)c1ccc(CNCc2ccc(F)cc2)s1 | inactive
Cc1cccc(CNc2nc(C)ccc2C(=O)O)c1 | inactive
CCc1ccccc1NCc1sc(C(=O)O)cc1C | inactive
Cc1cc(C(F)F)n2nc(C(=O)Nc3ccc(S(=O)(=O)N4CCCCCC4)cc3)nc2n1 | inactive
CCC(=O)c1ccc(OCC(=O)O)c(OC)c1 | inactive
O=C(CNC(=O)c1ccco1)OCN1C(=O)c2ccccc2C1=O | inactive
COc1ccc(CCNC(=O)C2CCCN2C(=O)NC2CCCCC2)cc1OC (stereo not given) | inactive
CC(C)(C)NC(=O)CSc1nccn1Cc1ccccc1 | inactive
CCCCNC(=O)c1cc([N+](=O)[O-])[nH]n1 | inactive
Nc1nc(CN2CCN(c3ccccc3F)CC2)nc(N2CCCc3ccccc32)n1 | inactive
COc1cccc(OCc2c(C)cccc2C)c1C(=O)O | inactive
CCn1c2ccccc2c2nc3cc(C(=O)O)ccc3nc21 | inactive
COc1cccc(NC(=O)NCCCN2CCN(c3ccc(F)cc3)CC2)c1 | inactive
Cc1nn(-c2ccc(F)cc2)c(Cl)c1/C=C(\CCC(=O)O)c1nc2ccccc2s1 | inactive
Cn1c(=O)cc(N2CCOCC2)[nH]c1=O | inactive
Cc1cc2nc3c(=O)n(C4CCCCC4)c(=O)[nH]c3nc2cc1N | inactive
CNC(=O)C(C)NS(=O)(=O)c1ccc(F)cc1 (stereo not given) | inactive
NC(=O)COC(=O)c1cccc2c1-c1ccccc1C2=O | inactive
O=C(O)c1cc([N+](=O)[O-])ccc1NCc1ccccc1Cl | inactive
COc1cc(-c2cc(=O)c3c(O)cc(O)cc3o2)ccc1O | inactive
O=C(Cc1ccc(Nc2nc(=S)[nH]c3ccccc23)cc1)NC1CCCCC1 | inactive
Cc1cc(C(F)(F)F)c(C#N)c(SCC(=O)Nc2nc3ccccc3s2)n1 | inactive
O=C(CSc1n[nH]c(=O)[nH]c1=O)N/N=C/c1ccccc1 | inactive

Structure (SMILES) | outcome
O=C1CN=C(c2ccccc2)c2cc(Br)ccc2N1Cc1cc(=O)n2ccccc2n1 | inactive
CC(C)[C@H](NC(=O)c1ccccc1)C(=O)OCC(=O)NCCc1ccc(F)cc1 | inactive
O=C(NCc1cccs1)c1cccn2c(=O)c3sccc3nc12 | inactive
Cc1cc(C)cc(C(=O)N(NC(=O)Nc2ccc(Cl)cc2)C(C)(C)C)c1 | inactive
Cn1c(NC(=S)Nc2ccccc2)nc2ccccc21 | inactive
O=C(Nc1cccc(-c2ccc3nncn3n2)c1)c1ccco1 | inactive
CC(C)CCNC(=O)Cc1ccc(Nc2nc(=S)[nH]c3ccccc23)cc1 | inactive
CCOc1c2ccc(C(=O)N[C@H](C)C3CCCCC3)cc2nn1CCOC | inactive
CS(=O)(=O)N1N=C(c2ccccc2)CC1c1ccc2c(c1)OCO2 (stereo not given) | inactive
Cc1ccc(-c2cn3cccc(C)c3n2)cc1 | inactive
CN1CCN(c2ccccc2NC(=O)c2ccc(-c3cccc([N+](=O)[O-])c3)o2)CC1 | inactive
O=C(O)C1CCCN1C(=O)OCc1ccccc1 (stereo not given) | inactive
COc1ccc([N+](=O)[O-])cc1NC(=S)NC(NC(=O)Cc1ccc(OC)c(OC)c1)C(Cl)(Cl)Cl (stereo not given) | inactive
Cc1ccc(-c2ccc(/C=C(\C#N)C(=O)Nc3cc(C)nn3-c3ccccc3)o2)cc1 | inactive
Cc1cccc2cc(CN(Cc3cccs3)C(c3nnnn3C3CCCC3)C(C)C)c(=O)[nH]c12 (stereo not given) | inactive
Cc1cccc(OCCSc2nc3ccccc3n2CC(=O)O)c1C | inactive
CC(C)(C)c1ccc(OCCSc2nc3ccccc3n2CC(=O)O)cc1 | inactive
COc1ccc(OC)c(/C=N/NC(=O)c2ccc(Cn3cc([N+](=O)[O-])cn3)o2)c1 | inactive
O=C(Nc1nc(-c2ccc(S(=O)(=O)N3CCCC3)cc2)cs1)c1cccs1 | inactive
Nc1cccc(S(=O)(=O)c2cccc(N)c2)c1 | inactive
Cc1ccc(/C=C(\CCC(=O)O)c2nc3ccccc3s2)cc1[N+](=O)[O-] | inactive
Cc1c(NC(=O)CCN2C(=O)c3ccccc3C2=O)c(=O)n(-c2ccccc2)n1C | inactive
C=C(C)COc1ccc(-c2n[nH]c(C)c2-c2ccc(Br)cc2)c(O)c1 | inactive
CCc1ccc(OCc2ccc(C(=O)O)o2)cc1 | inactive
COc1ccc(N/C=C/c2nc(SC)nnc2C)cc1 | inactive
CCC(OC(=O)c1cc2sccc2n1C)C(=O)NCc1ccco1 (stereo not given) | inactive
Br.COc1cc(NS(=O)(=O)c2ccc(Nc3nc(-c4ccccc4)cs3)cc2)nc(OC)n1 | inactive

Structure (SMILES) | outcome
COc1ccc(-c2nn3c(-c4ccccn4)nnc3s2)cc1OC | inactive
COc1ccccc1-n1cc([C@@H]2C[C@H]3CN(c4ccccc4)C(=O)[C@]34CCCN24)cn1 | inactive
CC(=O)OC(C(=O)NC1CCCCC1)c1ccc(Cl)cc1 (stereo not given) | inactive
CC(C)C(=O)N1CCN(c2ccccc2NC(=O)c2cccc(Cl)c2)CC1 | inactive
COc1ccc(-c2nnc(S/C(=C/c3ccc(Cl)cc3)C(=O)O)o2)cc1 | inactive
Cc1nc2ncccn2c1-c1csc(Nc2ccccc2)n1 | inactive
Cc1cccc(CNc2ncccc2C(=O)O)c1 | inactive
COC(=O)c1ccc(COc2ccccc2/C=N/Nc2cccc(C(=O)O)c2)cc1 | inactive
C=CCc1ccc(OCc2ccc(C(=O)O)o2)c(OC)c1 | inactive
Cc1ccc(-n2c(SCc3cc(=O)n4ccsc4n3)nnc2-c2cccnc2)c(C)c1 | inactive
COc1cccc(OCc2ccccc2Br)c1C(=O)O | inactive
CCc1nnc(NC(=O)CSc2nnc(CNc3ccc(F)cc3)n2C2CCCCC2)s1 | inactive
CN(C)CCN(C(=O)c1ccc(N2C(=O)CCC2=O)cc1)c1nc2cc3c(cc2s1)OCO3.Cl | inactive
Cc1cc(C)n2nc(C(=O)Nc3ccc(S(=O)(=O)N4CCCC4)cc3)nc2n1 | inactive
COc1ccc(/C=N/n2c(N)c(S(=O)(=O)c3cccs3)c3nc4ccccc4nc32)cc1OC | inactive
O=C(Oc1cccc(O)c1)C1CCCCC1 | inactive
COc1cc(NC(=O)c2cccs2)c(OC)cc1NC(=O)CCC(=O)Nc1cccc2ncccc12.Cl | inactive
CC1(C)Cc2c(sc(NC(=O)c3ccc(Br)o3)c2C#N)CO1 | inactive
C=CCNc1nc(=S)[nH]c2cc(OC)c(OC)cc12 | inactive
O=C(COC(=O)/C=C/c1cccs1)Nc1ccc2ccccc2c1 | inactive
Cc1nc(NC(=O)/C=C/c2ccc(Cl)cc2Cl)sc1C(=O)N(C)C | inactive
O=C(C1CCCO1)N1CCN(C(=S)Nc2ccccc2C(F)(F)F)CC1 (stereo not given) | inactive
COc1ccc(CC(=O)Nc2ccc(C(=O)Nc3nccs3)cc2)cc1OC | inactive
CS(=O)(=O)c1ccc(C(=O)OCc2nnc(-c3ccccc3)o2)cc1[N+](=O)[O-] | inactive
N#CC(c1ccc(Cl)nn1)c1ccc(Cl)cc1Cl (stereo not given) | inactive
Cc1cc(C)c2sc(N(CCN(C)C)C(=O)c3cc(Cl)sc3Cl)nc2c1.Cl | inactive
